Experimental data published in PubChem BioAssay (Tox21).
Inconclusive results are not listed. The source made the active and inactive calls. Unless noted, calls come from the whole dose curve; as a rule, active = well fitted curve in the direction sought with a large enough effect in the repeat runs; inconclusive = weak or mixed curves; inactive = no such curve, though single readings can be large; an effect the other way counts as inactive or inconclusive.

Legend:
[1] = qHTS assay to identify small molecule antagonists of the sonic hedgehog signaling (Shh) pathway (AID 1259369; calls by dose curve; note: nearly all actives have a fitted effect of over 45% in size); conditions: NIH/3T3 Gli1-Luc reporter, Shh antagonist, luminescence 24 h; series mostly up to 92.4 µM
Summary of the method: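 Read-out is luminescence from a firefly luciferase gene controlled by the Gli1 response element, in 3T3Gli1-Luc cells pre-incubated 4hr then exposed to compounds and conditioned medium for 24hr.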

[2] = qHTS assay to identify small molecule agonists of the androgen receptor (AR) signaling pathway in the presence of an antagonist - cell viability counter screen (AID 1259379); conditions: MDA-kb2 viability, CellTiter-Fluor, 16 h; series mostly up to 92.4 µM;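 note: MDA-kb2 human breast cancer cells carrying an MMTV luciferase reporter; nearly all actives have a fitted effect of over 25% in size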
Summary of the method: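 Each compound was tested at 15 concentrations on MDA-kb2 cells in the presence of 3.0uM nilutamide. Viability was measured by CellTiter-Fluor fluorescence after a 16 hr incubation at 37C in a CO2-free atmosphere.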

[3] = qHTS assay to identify small molecule agonists of the estrogen receptor beta (ER-beta) signaling pathway - cell viability counter screen (AID 1259380); conditions: ER-beta-bla HEK293T viability, CellTiter-Glo luminescence, 16 h; series mostly up to 92.4 µM; note: nearly all actives have a fitted effect of over 30% in size
Summary of the method: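 Compounds dissolved in DMSO were pin-transferred onto ER-beta-UAS-bla HEK293T cells that had settled 6 hr, and exposure ran 16 hr at 37C. Following the reporter read, CellTiter-Glo luminescence after 30 min at room temperature indicated cytotoxicity.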

[4] = qHTS assay to identify small molecule antagonists of the estrogen receptor beta (ER-beta) signaling pathway - cell viability counter screen (AID 1259382); conditions: ER-beta-UAS-bla HEK293T viability, CellTiter-Glo luminescence, 16 h; series mostly up to 92.4 µM;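 note: HEK293T cells carrying ER-beta-UAS-bla reporter stimulated with estradiol; nearly all actives have a fitted effect of over 55% in size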
Summary of the method: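 CellTiter-Glo ATP luminescence measured after the LiveBLAzer read in the same wells; ER-beta-UAS-bla HEK293T cells, 16 hr compound treatment with 1nM 17-beta-estradiol agonist at 37C, 5% CO2.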

[5] = qHTS assay to identify small molecule agonists or antagonists of the thyroid stimulating hormone receptor (TSHR) signaling pathway - wild type cell line counter screen (AID 1259384; calls by dose curve); conditions: HEK293 wild type, cAMP HTRF counter-screen, stronger effect = higher value; series mostly up to 92.4 µM
Summary of the method: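 Counter screen in untransfected Hek293: compounds (15-point titration, triplicate) plus phosphodiesterase inhibitor Ro20-1724 added after 18 h plating; 30 min RT. Intracellular cAMP via competitive d2/cryptate immunoassay, 1 h incubation.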

[6] = molecular target: Thyrotropin receptor (Homo sapiens) (UniProt P16473); assay: qHTS assay to identify small molecule antagonists of the thyroid stimulating hormone receptor (TSHR) signaling pathway (AID 1259385; calls by dose curve; note: nearly all actives have a fitted effect of over 20% in size); conditions: TSHR-HEK293 cAMP HTRF, TSH-stimulated antagonist mode; series mostly up to 92.4 µM
Summary of the method: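 Antagonist mode: compound-treated TSHR-expressing HEK293 cells were stimulated with 1.5 ng/mL TSH (final) in presence of Ro20-1724 for 30 min at RT. HTRF cAMP detection after 1 h; each compound tested at 15 concentrations, triplicate.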

[7] = qHTS assay to identify small molecule agonists of the estrogen receptor alpha (ER-alpha) signaling pathway in the presence of an antagonist - cell viability counter screen (AID 1259386); conditions: VM7Luc4E2 viability, CellTiter-Fluor fluorescence, 22 h; series mostly up to 92.4 µM;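 note: cells exposed to compounds for 22 h at 37 °C before the viability read; nearly all actives have a fitted effect of over 30% in size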
Summary of the method: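 Using estrogen-depleted VM7Luc4E2 cells, the 15-concentration compound series was applied together with 10.0nM ICI-182,780 and incubated 22hr at 37C/5% CO2. Cell viability was then scored by CellTiter-Fluor.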

[8] = molecular target: Progesterone receptor (Homo sapiens) (UniProt P06401); assay: qHTS assay to identify small molecule agonists of the progesterone receptor (PR) signaling pathway (AID 1346784; calls by dose curve; note: nearly all actives have a fitted effect of over 30% in size); conditions: PR-UAS-bla HEK293T, beta-lactamase FRET ratio, 16 h; series mostly up to 92.4 µM
Summary of the method: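 Beta-lactamase reporter read-out: after 16 hr compound treatment at 37C and a further 2 hr at room temperature with LiveBLAzer B/G FRET substrate, fluorescence was measured in PR-UAS-bla HEK 293T cells grown in 2% charcoal-stripped serum.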

[9] = molecular target: Progesterone receptor (Homo sapiens) (UniProt P06401); assay: qHTS assay to identify small molecule antagonists of the progesterone receptor (PR) signaling pathway (AID 1346795; active = well fitted inhibition curve with a large enough effect in the signal ratio in the repeat runs, not every such curve was filed as active; the % refers to the signal ratio); conditions: PR-UAS-bla HEK293T, beta-lactamase FRET ratio, 16 h; series mostly up to 92.4 µM
Summary of the method: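 Read-out is fluorescence from the LiveBLAzer B/G FRET substrate, cleaved by a UAS-controlled beta-lactamase in PR-UAS-bla HEK293T cells after 16 hr exposure to compound plus 1 nM promegestone (final), followed by 2 hr at room temperature.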

[10] = qHTS assay to identify small molecule agonists of the progesterone receptor (PR) signaling pathway - cell viability counter screen (AID 1346799; calls by dose curve; note: nearly all actives have a fitted effect of over 45% in size); conditions: PR-UAS-bla HEK293T viability, CellTiter-Glo luminescence, 16 h; series mostly up to 92.4 µM
Summary of the method: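 Luminescence from CellTiter-Glo, added after the beta-lactamase FRET read in the same wells, gave cytotoxicity in PR-UAS-bla HEK293T cells treated with compounds for 16 hr at 37C.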

[11] = qHTS assay to identify small molecule antagonists of the TGF-beta/Smad signaling pathway - cell viability counter screen (AID 1346824); conditions: SBE-bla HEK293T viability, CellTiter-Glo luminescence; series mostly up to 76.8 µM; note: nearly all actives have a fitted effect of over 50% in size
Summary of the method: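 Cytotoxicity counter-screen run in the same wells as the beta-lactamase Smad reporter read: CellTiter-Glo luminescence after 30 min at room temperature. HEK 293T SBE-bla cells had 5 hr compound exposure at 37 C with TGF-beta1 (0.25 ng/mL stock).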

[12] = qHTS assay to identify small molecule agonists of the TGF-beta/Smad signaling pathway - cell viability counter screen (AID 1346829); conditions: SBE-bla HEK293T viability, CellTiter-Glo luminescence, 5 h; series mostly up to 76.8 µM; note: top concentration of the series differs between compounds; nearly all actives have a fitted effect of over 45% in size
Summary of the method: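 Luminescence from CellTiter-Glo, read after a 30 min room-temperature incubation, gives cell viability of SBE-bla HEK 293T cells treated 5 hr with compounds at 37 C.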

[13] = qHTS assay to identify small molecule agonists of the TGF-beta/Smad signaling pathway (AID 1346859; active = well fitted activation curve with a large enough effect in the signal ratio in the repeat runs, not every such curve was filed as active; the % refers to the signal ratio); conditions: SBE-bla HEK293T, TGF-beta/Smad beta-lactamase reporter, 5 h; series mostly up to 76.8 µM
Summary of the method: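 SBE-bla HEK 293T, 4,000 cells/well, plated o/n; cpd in DMSO, 5 hr, 37 C/5% CO2; B/G FRET substrate 2 hr RT; ex 405, em 460/530 nm.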

[14] = molecular target: Thyrotropin-releasing hormone receptor (Homo sapiens) (UniProt P34981); assay: qHTS assay to identify small molecule agonists of the thyrotropin-releasing hormone receptor (TRHR) signaling pathway (AID 1346891; calls by dose curve); conditions: TRHR-HEK293 calcium fluorescence, agonist mode; series mostly up to 57.6 µM
Summary of the method: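 Intracellular calcium rise, read as fluorescence every second for 3 min, served as the agonist signal in dye-loaded HEK293 cells expressing TRHR; each compound ran at 15 concentrations in triplicate.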

[15] = qHTS assay to identify small molecule antagonists of the progesterone receptor (PR) signaling pathway - cell viability counter screen (AID 1346798); conditions: PR-UAS-bla HEK293T viability, CellTiter-Glo luminescence, 16 h; series mostly up to 92.4 µM;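 note: HEK293T PR-UAS-bla cells stimulated with the agonist R5020; nearly all actives have a fitted effect of over 50% in size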
Summary of the method: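 HEK293T PR-UAS-bla, 2% charcoal-stripped FBS; 4 hr pre-plate; cpd + R5020, 16 h 37C; LiveBLAzer read first; then CellTiter-Glo 30 min RT, luminescence.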

[16] = molecular target: Thyrotropin-releasing hormone receptor (Homo sapiens) (UniProt P34981); assay: qHTS assay to identify small molecule antagonists of the thyrotropin-releasing hormone receptor (TRHR) signaling pathway (AID 1346877; active = well fitted inhibition curve with a large enough effect in the repeat runs, not every such curve was filed as active); conditions: TRHR-HEK293, TRH-induced calcium fluorescence, antagonist mode; series mostly up to 51.3 µM
Summary of the method: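 Calcium signal in dye-loaded TRHR/HEK293 cells; compounds added 5 min before TRH (1 nM final); fluorescence monitored 3 min at 1 s steps.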

[17] = molecular target: Estrogen receptor (Homo sapiens) (UniProt P03372); assay: qHTS assay to identify small molecule agonists of the estrogen receptor alpha (ER-alpha) signaling pathway in the presence of an antagonist (AID 1259383; calls by dose curve; note: top concentration of the series differs between compounds; nearly all actives have a fitted effect of over 15% in size); conditions: VM7Luc4E2 cells, ERE-luciferase, +ICI-182,780, 22 h; series mostly up to 92.4 µM
Summary of the method: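 Luminescent ERE-luciferase reporter, VM7Luc4E2 cells (endogenous ER-alpha); 10.0nM ICI-182,780 final; 15-point compound titration; 22hr at 37C; ONE-Glo, 30min RT.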
% is set by controls: 0 for no effect and ±100 for the full control effect.

Thyrotropin-releasing hormone receptor (Homo sapiens), sequence (P34981 whole entry, looked up): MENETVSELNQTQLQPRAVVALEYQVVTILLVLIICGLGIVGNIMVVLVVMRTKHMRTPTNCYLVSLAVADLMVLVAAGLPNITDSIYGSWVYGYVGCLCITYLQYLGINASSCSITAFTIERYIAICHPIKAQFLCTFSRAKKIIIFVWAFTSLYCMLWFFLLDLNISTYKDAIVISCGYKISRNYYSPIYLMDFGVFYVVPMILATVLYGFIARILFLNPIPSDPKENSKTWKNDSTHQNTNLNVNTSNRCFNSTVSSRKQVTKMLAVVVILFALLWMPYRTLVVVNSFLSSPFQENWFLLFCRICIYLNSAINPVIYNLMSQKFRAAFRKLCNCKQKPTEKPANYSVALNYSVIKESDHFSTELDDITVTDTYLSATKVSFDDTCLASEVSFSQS
Progesterone receptor (Homo sapiens), sequence (P06401 whole entry, looked up): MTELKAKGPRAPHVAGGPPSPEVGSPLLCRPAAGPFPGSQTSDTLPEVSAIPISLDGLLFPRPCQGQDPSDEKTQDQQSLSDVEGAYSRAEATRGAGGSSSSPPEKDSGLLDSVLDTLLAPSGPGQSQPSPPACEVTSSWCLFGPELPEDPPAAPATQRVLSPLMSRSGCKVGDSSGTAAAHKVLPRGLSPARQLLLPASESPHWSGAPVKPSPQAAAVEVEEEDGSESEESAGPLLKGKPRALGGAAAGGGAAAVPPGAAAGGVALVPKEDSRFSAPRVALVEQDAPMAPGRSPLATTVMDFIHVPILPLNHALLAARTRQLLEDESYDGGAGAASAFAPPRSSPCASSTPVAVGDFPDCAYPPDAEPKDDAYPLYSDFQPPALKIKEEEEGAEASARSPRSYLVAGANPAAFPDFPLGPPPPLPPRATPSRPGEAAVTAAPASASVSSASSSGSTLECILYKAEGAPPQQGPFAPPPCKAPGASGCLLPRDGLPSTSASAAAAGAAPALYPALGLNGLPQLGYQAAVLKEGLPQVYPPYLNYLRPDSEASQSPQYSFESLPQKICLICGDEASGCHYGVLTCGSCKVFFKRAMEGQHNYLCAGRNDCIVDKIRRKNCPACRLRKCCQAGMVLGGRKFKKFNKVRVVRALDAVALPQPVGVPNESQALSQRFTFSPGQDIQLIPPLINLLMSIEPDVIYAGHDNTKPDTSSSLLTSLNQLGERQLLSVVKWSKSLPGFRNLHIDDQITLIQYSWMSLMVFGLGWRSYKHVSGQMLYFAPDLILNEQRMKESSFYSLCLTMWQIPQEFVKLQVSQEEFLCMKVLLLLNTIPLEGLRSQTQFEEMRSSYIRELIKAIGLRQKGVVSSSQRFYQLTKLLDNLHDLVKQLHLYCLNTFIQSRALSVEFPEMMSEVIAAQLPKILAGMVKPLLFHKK
Thyrotropin receptor (Homo sapiens), sequence (P16473 whole entry, looked up): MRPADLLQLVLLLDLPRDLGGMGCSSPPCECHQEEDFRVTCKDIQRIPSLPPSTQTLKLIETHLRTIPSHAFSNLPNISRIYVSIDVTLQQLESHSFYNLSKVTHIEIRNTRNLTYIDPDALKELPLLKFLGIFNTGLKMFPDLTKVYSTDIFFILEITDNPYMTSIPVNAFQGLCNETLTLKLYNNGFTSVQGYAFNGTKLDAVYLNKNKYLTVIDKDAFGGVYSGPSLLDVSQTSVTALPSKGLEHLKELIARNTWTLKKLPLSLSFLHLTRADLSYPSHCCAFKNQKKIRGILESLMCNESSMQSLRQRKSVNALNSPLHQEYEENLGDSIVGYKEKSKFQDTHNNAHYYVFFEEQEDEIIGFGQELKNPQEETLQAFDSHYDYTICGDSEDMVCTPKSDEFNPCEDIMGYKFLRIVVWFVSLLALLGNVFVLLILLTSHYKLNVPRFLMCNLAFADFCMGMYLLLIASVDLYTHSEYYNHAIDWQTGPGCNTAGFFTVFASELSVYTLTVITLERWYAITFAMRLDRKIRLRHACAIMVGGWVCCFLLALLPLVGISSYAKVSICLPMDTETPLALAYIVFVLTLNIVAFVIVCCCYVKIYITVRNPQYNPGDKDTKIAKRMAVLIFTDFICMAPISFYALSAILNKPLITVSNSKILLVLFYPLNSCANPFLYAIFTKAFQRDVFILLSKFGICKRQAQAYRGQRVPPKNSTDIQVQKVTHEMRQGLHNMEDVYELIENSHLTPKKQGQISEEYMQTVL
Estrogen receptor (Homo sapiens), sequence (P03372 whole entry, looked up): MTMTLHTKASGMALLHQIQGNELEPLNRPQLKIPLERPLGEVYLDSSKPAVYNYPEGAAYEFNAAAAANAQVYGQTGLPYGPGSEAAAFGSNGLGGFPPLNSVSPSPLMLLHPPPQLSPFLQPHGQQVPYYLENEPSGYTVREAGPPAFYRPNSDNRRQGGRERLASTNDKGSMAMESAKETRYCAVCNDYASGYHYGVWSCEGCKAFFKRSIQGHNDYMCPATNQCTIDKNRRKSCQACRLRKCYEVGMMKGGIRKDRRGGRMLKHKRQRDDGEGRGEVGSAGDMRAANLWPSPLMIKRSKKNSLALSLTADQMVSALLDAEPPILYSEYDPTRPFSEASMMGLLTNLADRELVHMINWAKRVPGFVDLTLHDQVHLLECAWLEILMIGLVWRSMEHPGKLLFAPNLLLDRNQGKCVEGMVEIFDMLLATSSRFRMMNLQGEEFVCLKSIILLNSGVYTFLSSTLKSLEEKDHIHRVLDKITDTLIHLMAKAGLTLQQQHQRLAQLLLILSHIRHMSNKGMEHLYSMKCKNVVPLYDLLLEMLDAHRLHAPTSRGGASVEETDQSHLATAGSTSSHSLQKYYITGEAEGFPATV

O=S(=O)(O)c1cccc2c(S(=O)(=O)O)cccc12
inactive: Potency [1] | Potency [2] | Potency [3] | outcome [4] | outcome [5] | outcome [6] | Potency [7] | Potency [8] | Potency [9] | Potency [10] | outcome [11] | outcome [12] | outcome [13] | Potency [14]

COc1ccccc1OCC1CNC(=O)O1 (stereo unspecified)
inactive: Potency [1] | Potency [2] | Potency [3] | outcome [4] | outcome [5] | outcome [6] | Potency [7] | Potency [8] | Potency [9] | Potency [15] | Potency [10] | outcome [11] | outcome [13] | outcome [16] | Potency [14]

CC(C)C[C@@H](N)C(=O)O
inactive: activity change, negative = inhibition [1] 18.9% [at 19 µM] | activity change, negative = cytotoxicity [2] 0.366% [at 19 µM] | activity change, negative = cytotoxicity [3] 2.37% [at 19 µM] | activity change, negative = cytotoxicity [4] 1.92% [at 19 µM] | activity change, negative = inhibition [6] 2.7% [at 19 µM] | activity change, negative = cytotoxicity [7] 2.39% [at 19 µM] | activation [8] -1.5% [at 19 µM] | activity change, negative = inhibition [9] 12.3% [at 18.9 µM] | activity change, negative = cytotoxicity [15] -9.21% [at 18.9 µM] | activity change, negative = cytotoxicity [10] -1.58% [at 19 µM] | viability change, negative = cytotoxic [11] -3.28% [at 15.8 µM] | activity change, negative = cytotoxicity [12] 15.2% [at 15.8 µM] | activation [13] 0.277% [at 15.8 µM] | activity, negative = inhibition [16] -3.99% [at 10.5 µM] | activation [14] -0.187% [at 11.8 µM]

CC12CCC(C(=O)C1=O)C2(C)C (stereo unspecified)
inactive: Potency [1] | Potency [2] | Potency [3] | outcome [4] | Potency [7] | Potency [8] | Potency [9] | Potency [15] | Potency [10] | outcome [11] | outcome [12] | outcome [13] | outcome [16] | Potency [14]

C[N+]1(C)[C@@H]2CC(OC(=O)[C@H](CO)c3ccccc3)C[C@H]1[C@@H]1O[C@@H]12 (stereo partly specified)
inactive: Potency [1] | Potency [2] | Potency [3] | outcome [4] | outcome [17] | outcome [5] | outcome [6] | Potency [7] | Potency [8] | Potency [9] | Potency [15] | Potency [10] | outcome [11] | outcome [12] | outcome [13] | Potency [14]

Clc1cc(Cl)c(Cl)nc1Cl
inactive: Potency [1] | Potency [2] | Potency [3] | outcome [4] | outcome [5] | outcome [6] | Potency [7] | Potency [8] | Potency [15] | Potency [10] | outcome [11] | outcome [12] | outcome [13] | outcome [16] | Potency [14]

Nc1ccccn1
inactive: Potency [1] | Potency [2] | Potency [3] | outcome [4] | outcome [5] | outcome [6] | Potency [15] | Potency [10] | outcome [11] | outcome [13] | outcome [16] | Potency [14]
